Data: ChEMBL document CHEMBL3988442, “University of Dundee, Small-Polar-MMV Screening Library” (2021)
For some assays here: Measured potencies and affinities stand elsewhere.

What was measured:
Parameters in all cases: scale not given: direction of the effect not stated beside the values
[1] = biological target: Protein translocase subunit SecA (Escherichia coli (strain K12)) (UniProt P10408); test: Assay to Identify E. coli SecA ATPase Inhibitors; format: functional; details: 30 µM
[2] = biological target: T1, Ubiquitin-activating enzyme e1, putative (Leishmania donovani (strain BPK282A1)) (UniProt E9BSI1); test: Leishmania donovani Ubiquitin Activating Enzyme (LdE1); format: functional; details: 30 µM
T1 sequence (whole entry): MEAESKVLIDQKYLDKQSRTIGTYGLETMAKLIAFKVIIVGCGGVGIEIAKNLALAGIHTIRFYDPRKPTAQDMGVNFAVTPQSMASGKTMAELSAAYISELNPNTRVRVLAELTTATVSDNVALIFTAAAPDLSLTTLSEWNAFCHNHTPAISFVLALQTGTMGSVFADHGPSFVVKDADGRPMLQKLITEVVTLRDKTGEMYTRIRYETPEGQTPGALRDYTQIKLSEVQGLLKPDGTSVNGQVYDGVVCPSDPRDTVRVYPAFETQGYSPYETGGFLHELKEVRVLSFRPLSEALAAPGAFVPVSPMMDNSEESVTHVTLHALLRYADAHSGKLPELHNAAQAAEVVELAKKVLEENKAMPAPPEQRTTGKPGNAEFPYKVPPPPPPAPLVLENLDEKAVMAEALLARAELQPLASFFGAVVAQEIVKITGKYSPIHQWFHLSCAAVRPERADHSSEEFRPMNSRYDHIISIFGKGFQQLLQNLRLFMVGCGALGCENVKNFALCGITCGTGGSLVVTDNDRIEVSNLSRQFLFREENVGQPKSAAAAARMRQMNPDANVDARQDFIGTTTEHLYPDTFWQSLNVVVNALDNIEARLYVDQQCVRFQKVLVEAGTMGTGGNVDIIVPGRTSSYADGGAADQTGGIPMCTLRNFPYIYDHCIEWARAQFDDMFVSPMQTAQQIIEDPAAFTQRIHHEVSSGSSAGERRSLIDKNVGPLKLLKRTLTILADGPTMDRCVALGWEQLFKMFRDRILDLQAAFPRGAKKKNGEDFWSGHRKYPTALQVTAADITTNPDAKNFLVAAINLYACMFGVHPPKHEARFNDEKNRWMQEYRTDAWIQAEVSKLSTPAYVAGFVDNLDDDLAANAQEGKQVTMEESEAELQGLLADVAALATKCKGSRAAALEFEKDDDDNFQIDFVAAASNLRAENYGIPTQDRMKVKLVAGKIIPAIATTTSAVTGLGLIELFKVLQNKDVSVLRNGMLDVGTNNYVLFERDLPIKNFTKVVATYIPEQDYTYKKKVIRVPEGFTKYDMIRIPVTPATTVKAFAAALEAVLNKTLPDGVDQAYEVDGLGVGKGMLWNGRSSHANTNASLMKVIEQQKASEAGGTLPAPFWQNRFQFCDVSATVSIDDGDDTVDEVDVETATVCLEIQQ

[3] = biological target: AMP-activated protein kinase, AMPK (Homo sapiens) (UniProt P54646+O43741+P54619+Q9UGJ0+Q9Y478+Q13131+Q9UGI9); test: AMP-dependent Kinase enzyme assay. An in vitro enzyme assay that detects ADP turnover that is directly proportional to AMPK activity. This uses naive AMPK that is activated during the assay with MK-8722; format: functional; details: 30 µM
[4] = biological target: Sialic acid-binding Ig-like lectin 9 (Homo sapiens) (UniProt Q9Y336); test: Hs-Siglec9 ALPHAscreen SOP 20170721; details: 10 µM
Sialic acid-binding Ig-like lectin 9 (Homo sapiens), sequence (Q9Y336 whole entry): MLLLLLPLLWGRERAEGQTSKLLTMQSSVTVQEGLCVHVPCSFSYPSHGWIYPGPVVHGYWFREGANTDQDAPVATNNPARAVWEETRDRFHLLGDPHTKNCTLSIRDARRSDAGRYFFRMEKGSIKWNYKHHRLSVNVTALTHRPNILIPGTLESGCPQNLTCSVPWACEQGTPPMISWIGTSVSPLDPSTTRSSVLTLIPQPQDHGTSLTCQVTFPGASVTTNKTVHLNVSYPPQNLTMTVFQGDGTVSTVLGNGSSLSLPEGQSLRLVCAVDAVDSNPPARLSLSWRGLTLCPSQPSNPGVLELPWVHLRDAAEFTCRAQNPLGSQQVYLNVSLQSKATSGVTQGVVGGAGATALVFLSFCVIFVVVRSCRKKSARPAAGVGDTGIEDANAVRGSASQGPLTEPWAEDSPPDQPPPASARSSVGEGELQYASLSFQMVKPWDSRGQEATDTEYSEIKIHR

[5] = test system: Trypanosoma cruzi; test: Trypanosoma cruzi phosphomannomutase and mannose-1-phosphate guanylyltransferase assay; format: functional; details: 10 µM
[6] = biological target: T2, Arginase-2, mitochondrial (Homo sapiens) (UniProt P78540); test: in vitro enzyme assay to detect the production of urea directly proportional to the activity of Arginase II; format: functional; details: 33.3 µM; further: in the data most compounds retested in dose-response had high values
T2 sequence (whole entry): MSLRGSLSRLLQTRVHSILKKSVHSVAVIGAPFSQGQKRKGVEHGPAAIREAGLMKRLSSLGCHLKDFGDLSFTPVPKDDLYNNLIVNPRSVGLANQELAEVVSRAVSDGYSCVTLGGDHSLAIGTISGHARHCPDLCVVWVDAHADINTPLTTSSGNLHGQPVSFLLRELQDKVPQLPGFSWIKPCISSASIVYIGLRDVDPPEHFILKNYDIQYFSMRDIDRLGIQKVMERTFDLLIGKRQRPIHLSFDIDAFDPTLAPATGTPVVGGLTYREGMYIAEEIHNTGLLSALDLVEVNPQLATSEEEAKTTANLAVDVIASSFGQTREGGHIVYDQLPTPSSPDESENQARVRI

[7] = biological target: T3, Proteasome subunit beta (Trypanosoma cruzi) (UniProt O96673); test: Trypanosoma cruzi proteasome chymotrypsin-like activity (TcProtChymo) assay.; further: in the data most compounds retested in dose-response had high values; format: functional; details: 9.37 µM
T3 sequence (whole entry): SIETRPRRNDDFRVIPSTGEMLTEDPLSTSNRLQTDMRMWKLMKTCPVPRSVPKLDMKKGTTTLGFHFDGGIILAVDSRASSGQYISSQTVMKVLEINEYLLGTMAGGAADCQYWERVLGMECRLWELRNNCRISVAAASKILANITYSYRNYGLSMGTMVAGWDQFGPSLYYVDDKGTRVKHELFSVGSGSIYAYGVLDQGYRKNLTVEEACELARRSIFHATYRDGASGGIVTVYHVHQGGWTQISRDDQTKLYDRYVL

[8] = species on record: Homo sapiens; test: To identify inhibition of the IFN signalling (Jak-Stat) pathway via expression of an eGFP reporter gene under the control of an IFN-stimulated response element (ISRE) containing MxA promoter.; format: functional; details: 30 µM
[9] = biological target: T4, Tyrosyl-tRNA synthetase, putative (Trypanosoma cruzi (strain CL Brener)) (UniProt Q4DSP6); test: Trypanosoma cruzi tyrosyl tRNA synthetase (TcYRS) _High Tyrosine SOP; format: functional; details: 30 µM; further: in the data most compounds retested in dose-response had high values
T4 sequence (whole entry): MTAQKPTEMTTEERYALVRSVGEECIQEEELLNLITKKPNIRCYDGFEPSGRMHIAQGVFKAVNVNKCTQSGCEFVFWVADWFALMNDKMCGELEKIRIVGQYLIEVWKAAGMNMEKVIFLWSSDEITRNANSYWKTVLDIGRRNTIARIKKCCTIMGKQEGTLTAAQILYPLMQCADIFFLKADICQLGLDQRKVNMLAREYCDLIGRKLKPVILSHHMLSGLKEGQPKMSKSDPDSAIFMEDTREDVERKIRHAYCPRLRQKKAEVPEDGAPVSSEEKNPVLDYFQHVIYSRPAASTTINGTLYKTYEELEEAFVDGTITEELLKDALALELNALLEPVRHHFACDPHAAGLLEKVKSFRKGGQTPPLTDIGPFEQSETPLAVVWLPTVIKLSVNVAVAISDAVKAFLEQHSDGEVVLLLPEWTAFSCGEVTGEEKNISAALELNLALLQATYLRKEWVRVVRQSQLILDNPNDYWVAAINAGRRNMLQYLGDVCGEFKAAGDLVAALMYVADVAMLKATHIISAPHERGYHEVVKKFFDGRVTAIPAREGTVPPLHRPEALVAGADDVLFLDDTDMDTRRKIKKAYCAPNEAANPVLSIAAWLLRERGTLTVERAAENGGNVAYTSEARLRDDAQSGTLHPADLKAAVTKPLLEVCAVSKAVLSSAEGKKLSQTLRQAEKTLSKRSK

[10] = biological target: T4, Tyrosyl-tRNA synthetase, putative (Trypanosoma cruzi (strain CL Brener)); test: Trypanosoma cruzi tyrosyl tRNA synthetase (TcYRS) SOP; format: functional; details: 30 µM
[11] = biological target: Chromo domain-containing protein 1 (Saccharomyces cerevisiae (strain ATCC 204508 / S288c) (Baker's yeast)) (UniProt P32657); test: ScCHD-1 Enzyme Inhibition Assay; format: functional; details: 30 µM; further: in the data most compounds retested in dose-response had high values
Chromo domain-containing protein 1 (Saccharomyces cerevisiae (strain ATCC 204508 / S288c) (Baker's yeast)), sequence (P32657 whole entry, the tested form may be a part): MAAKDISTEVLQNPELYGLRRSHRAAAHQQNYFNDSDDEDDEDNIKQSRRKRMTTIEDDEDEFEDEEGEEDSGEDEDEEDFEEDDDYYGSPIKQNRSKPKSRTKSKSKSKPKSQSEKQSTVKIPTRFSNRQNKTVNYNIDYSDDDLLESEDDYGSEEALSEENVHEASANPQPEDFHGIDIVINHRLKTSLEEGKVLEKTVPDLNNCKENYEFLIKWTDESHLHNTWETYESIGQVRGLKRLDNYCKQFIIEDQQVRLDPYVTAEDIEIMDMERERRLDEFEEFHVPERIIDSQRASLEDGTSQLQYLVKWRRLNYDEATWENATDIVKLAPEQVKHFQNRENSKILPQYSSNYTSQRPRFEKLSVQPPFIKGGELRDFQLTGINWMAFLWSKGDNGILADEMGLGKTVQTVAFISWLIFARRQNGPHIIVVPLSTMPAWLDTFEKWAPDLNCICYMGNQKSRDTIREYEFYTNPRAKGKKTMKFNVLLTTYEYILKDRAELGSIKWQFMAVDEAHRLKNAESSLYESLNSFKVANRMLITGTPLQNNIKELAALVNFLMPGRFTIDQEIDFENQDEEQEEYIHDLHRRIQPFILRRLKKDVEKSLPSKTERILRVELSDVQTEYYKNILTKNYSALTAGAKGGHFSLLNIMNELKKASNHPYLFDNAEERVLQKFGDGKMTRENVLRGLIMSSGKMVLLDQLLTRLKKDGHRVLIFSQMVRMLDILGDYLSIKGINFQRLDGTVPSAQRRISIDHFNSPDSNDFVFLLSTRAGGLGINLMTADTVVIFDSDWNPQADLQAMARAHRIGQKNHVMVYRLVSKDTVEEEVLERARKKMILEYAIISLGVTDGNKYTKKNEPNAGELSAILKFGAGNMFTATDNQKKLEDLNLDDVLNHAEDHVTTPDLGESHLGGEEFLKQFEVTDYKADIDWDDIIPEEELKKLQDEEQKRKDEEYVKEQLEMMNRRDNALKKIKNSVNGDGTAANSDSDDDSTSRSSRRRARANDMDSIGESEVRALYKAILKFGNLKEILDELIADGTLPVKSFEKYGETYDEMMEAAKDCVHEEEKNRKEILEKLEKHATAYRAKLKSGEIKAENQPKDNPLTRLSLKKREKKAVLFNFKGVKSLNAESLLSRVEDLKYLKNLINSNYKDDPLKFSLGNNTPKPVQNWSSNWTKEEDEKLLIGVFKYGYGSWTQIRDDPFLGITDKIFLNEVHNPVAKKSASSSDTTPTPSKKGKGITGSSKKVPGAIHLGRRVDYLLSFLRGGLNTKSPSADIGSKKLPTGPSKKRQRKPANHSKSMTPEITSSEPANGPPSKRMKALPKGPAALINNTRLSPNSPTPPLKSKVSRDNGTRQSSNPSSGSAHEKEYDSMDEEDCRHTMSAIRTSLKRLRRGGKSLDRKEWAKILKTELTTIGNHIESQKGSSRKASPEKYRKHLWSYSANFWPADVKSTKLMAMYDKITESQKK

Protein translocase subunit SecA (Escherichia coli (strain K12)), sequence (P10408 whole entry): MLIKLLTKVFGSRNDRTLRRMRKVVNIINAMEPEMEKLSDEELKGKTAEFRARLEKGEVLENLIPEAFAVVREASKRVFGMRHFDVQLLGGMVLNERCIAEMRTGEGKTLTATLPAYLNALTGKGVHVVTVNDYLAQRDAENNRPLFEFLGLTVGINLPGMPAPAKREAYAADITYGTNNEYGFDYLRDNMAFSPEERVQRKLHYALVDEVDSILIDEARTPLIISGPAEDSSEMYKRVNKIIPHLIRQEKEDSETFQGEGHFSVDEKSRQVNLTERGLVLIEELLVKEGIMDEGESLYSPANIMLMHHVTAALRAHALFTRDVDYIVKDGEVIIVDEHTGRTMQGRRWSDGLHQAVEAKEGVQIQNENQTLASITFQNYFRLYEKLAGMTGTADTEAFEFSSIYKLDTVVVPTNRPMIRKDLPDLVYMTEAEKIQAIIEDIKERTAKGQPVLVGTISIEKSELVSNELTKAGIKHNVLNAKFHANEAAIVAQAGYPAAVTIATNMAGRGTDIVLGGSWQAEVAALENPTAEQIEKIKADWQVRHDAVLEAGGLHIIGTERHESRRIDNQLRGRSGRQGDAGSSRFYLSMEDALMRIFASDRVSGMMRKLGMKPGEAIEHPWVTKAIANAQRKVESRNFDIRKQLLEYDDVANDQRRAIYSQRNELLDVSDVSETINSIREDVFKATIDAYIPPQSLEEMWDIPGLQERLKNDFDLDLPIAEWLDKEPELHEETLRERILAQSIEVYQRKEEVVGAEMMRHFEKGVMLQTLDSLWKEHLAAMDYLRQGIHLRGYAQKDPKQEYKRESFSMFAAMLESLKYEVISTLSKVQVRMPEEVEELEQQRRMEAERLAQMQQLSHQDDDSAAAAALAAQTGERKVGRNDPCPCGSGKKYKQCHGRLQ

Structure (SMILES)	Percent Effect [1] [%]	Percent Effect [2] [%]	Percent Effect [3] [%]	Percent Effect [4] [%]	Percent Effect [5] [%]	Percent Effect [6] [%]	Percent Effect [7] [%]	Percent Effect [8] [%]	Percent Effect [9] [%]	Percent Effect [10] [%]	Percent Effect [11] [%]
CS(=O)(=O)NC[C@]12COC[C@H]1CN(C(=O)Cc1ccccc1F)C2	0.295	-101	5.66	-7.42	-7.2	-4.52	6.44	-5.85	-125	-232	-6.07
O=C(c1ccc2c(c1)CCC2)N1C[C@@H](CN2CCOCC2)[C@@H](CO)C1	-4.64	2.67	1.02	21.3	-6.52	0	1.22	0.733	3.83	3.7	-3.15
COCCN1C(=O)CC(N2CCN(c3ccc(OC)cc3)CC2)C1=O (configuration not stated)	1.03	6.94	1.7	4.19	4.37	13.7	16.8	-7.93	8.42	15.4	-3.31
CC(C)Nc1nc(N2CCOCC2)nc2c1CN(CC(=O)N(C)C)CC2	-9.2	0	6.79	-0.0149	-0.591	1.17	-5.37	15.8	-1.06	-3.85	-5.05
Cc1cnn(C2CCCN(C(=O)CCc3nccs3)C2)c1 (configuration not stated)	-2.71	16.2	-1.11	0.709	-8.4	1.2	17.3	16.1	2.46	3.7	-3.34
CCn1cc(CN2CCCN(C(=O)CCc3ccncc3)CC2)cn1	-3.49	26	-14.6	4.57	1.87	-0.712	5.91	23.6	8.74	14.6	-7.66
COCC1CN(C(=O)C2=CCCCC2)Cc2cnn(CC3CC3)c21 (configuration not stated)	-1.86	13	2.96	2.46	1.48	-4.52	10.1	18	7.41	16.7	-9.46
COCCN(C)C[C@@H]1CN(C(=O)c2cccc(C(F)(F)F)c2)C[C@@H]1CO	-0.782	2.7	1.75	21.1	5.79	10	13.4	-3.37	2.65	14.6	-4.78
CN(CC(=O)N1CCN(c2ccccc2F)CC1)c1cnccn1	-1.13	16.2	-1.85	4.66	-0.0929	-5.73	6.82	12.1	5.94	15.8	-7.13
O=C1OCCN1CCc1nc(-c2cc3c4c(c2)CC(=O)N4CCC3)cs1	-8.45	0	4.43	-2.26	-7.87	-0.712	9.97	47.2	0.971	0	-5.4
COc1ccc(Br)c(C(=O)NCCNc2ccc(C(F)(F)F)cn2)c1	0.559	18.2	8.45	-0.542	-1.08	0.21	10.9	-7.76	11.4	25.9	-25.7
CCCc1n[nH]c(C2CN(C(=O)C3=COCCC3)CCO2)n1 (configuration not stated)	-3.49	2.63	-0.787	5.25	2.52	1.44	-2.96	2.6	2.46	1.24	10.7
COc1ccccc1OCC(=O)NCC(O)(c1ccccc1)C1CC1 (configuration not stated)	-4.08	13.7	-8.54	17	2.74	0.909	14	7.48	8.6	15	-5.98
CC(=O)Nc1nc(C(=O)N2CCCC(c3cc(C)[nH]n3)C2)cs1 (configuration not stated)	-6.81	-28.9	-1.06	8.53	6.63	0.36	2.28	2.32	4.43	11.1	0.638
Cc1cnn(CC2CCCN2C(=O)c2cc3ccccc3[nH]c2=O)c1 (configuration not stated)	-8.51	7.79	-12.6	-10	-5.97	-1.9	8.49	15	1.91	7.06	-15.3
CN(C(=O)c1cccc(C(=O)NS(C)(=O)=O)c1)c1ccccc1	-5.66	15.6	1.54	14.7	6.98	-24.8	16.5	4.53	6.45	13.6	-2.26
Cc1ncc(CNC2CCCN(Cc3noc(C4CC4)n3)C2)s1 (configuration not stated)	-0.948	10.5	2.18	8.33	3.01	2.3	10.2	8.96	7.35	19.5	-8.72
CN(CCNC(=O)NCc1ccncc1)C1CCCC1	-0.694	-5.41	-4.53	1.79	-3.3	0.401	-6.31	7.43	1.48	-1.24	2.18
Cc1ccc(CN(C)C(=O)CN2CCOC(Cn3cncn3)C2)o1 (configuration not stated)	1.63	15.2	-6.86	-11.8	-7.46	9.89	13	16.3	5.42	11.4	-2.75
O=C(NS(=O)(=O)c1ccccc1Cl)c1cccc2c1OCCO2	-5.38	5.48	-3.79	16.7	3.53	8.64	10.7	7.24	-10.8	-10	96.7
COc1ccsc1C(=O)N1CCCC(n2nc(C)nc2C)C1 (configuration not stated)	0.303	0	-4.74	-3.48	-6.89	2.66	-1.72	6.32	6.4	3.8	1.65
COc1cccc(S(=O)(=O)NC(=O)COC2CCCC2)c1	-1.91	20.8	2.89	10.4	2.06	2.85	10.6	3.15	8.74	24.4	-6.86
